# Compound activity deposited in PubChem BioAssay by National Center for Advancing Translational Sciences (NCATS).
# GPR32 ag: activates human resolvin D1 receptor GPR32 | CHO-K1 GPR32 beta-arrestin PathHunter luminescence, 90 min; zero percent set by DMSO-only wells | activation, % at 76.9 µM | hit rate 2.5% among 48,000 | O75388;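 active = activation of at least 60% and not above a set upper limit, about 1 call in 100 departs from these limits; inconclusive = activation of 40% to 60%, or above that upper limit; inactive = activation under 40%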
#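 Cells are plated overnight, treated with compounds in DMSO for 90 minutes at 37 °C, and developed with PathHunter detection reagent for 1 hour before luminescence is read; signal reflects beta-arrestin binding to GPR32 in engineered CHO-K1 cells.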
# PTAP-TSG101 blk: TSG101-PTAP interaction inhibition, HIV-1 budding; Q99816; Fluorescence polarization, FITC-PTAP peptide/Tsg101, 20 min; Potency, µM (doses to about 115 µM), actives largely listed as inhibitors; 44,000 tested, under 10 active; AID 1347069
#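 Compounds pinned into 10 uM Tsg101 binding domain, then 50 nM FITC-PTAP peptide added in pH 7.5 HEPES buffer; FP read after 20 min, room temperature. Total S+P intensity flags fluorescent compounds; active cut-off <25 µM, efficacy <60%.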
# NTMT1 inhibitor: NTMT1 methyltransferase inhibition; hit rate 2.5% among 59,000; Q9BV86; Potency, µM (titrated, usually from 114 µM), actives largely listed as inhibitors; NTMT1 MTase-Glo SAH luminescence, purified enzyme; also: nearly all actives have a fitted effect of over 65% in size
# SKOV3 invasion: inhibitors of ovarian cancer cell adhesion and invasion in omental model; SKOV3ip1-GFP adhesion/invasion on 3D omental model, fluorescence; Potency, µM (titrated, usually from 45.8 µM), hits mostly inhibitors; hit rate 0.1% among 46,000; AID 1963576; also: nearly all actives have a fitted effect of over 65% in size
#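 Primary human omental fibroblast/mesothelial 3D culture pre-formed 48 h. SKOV3ip1-GFP cells added with compounds (0.36-46 umol/L), incubated 2 h RT/16 h 37 C, fixed; GFP cells quantified at 488/509 nm.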
# B2AR arrestin ag: ADRB2 beta-arrestin recruitment. P07550. AID 1347077. HTLA Tango cells, beta-arrestin recruitment, luciferase luminescence, 18 h. 44,000 tested, under 10 active. Potency, µM (series often up to 46.1 µM), usual class: activators
# Target sequence (P07550 whole entry, looked up): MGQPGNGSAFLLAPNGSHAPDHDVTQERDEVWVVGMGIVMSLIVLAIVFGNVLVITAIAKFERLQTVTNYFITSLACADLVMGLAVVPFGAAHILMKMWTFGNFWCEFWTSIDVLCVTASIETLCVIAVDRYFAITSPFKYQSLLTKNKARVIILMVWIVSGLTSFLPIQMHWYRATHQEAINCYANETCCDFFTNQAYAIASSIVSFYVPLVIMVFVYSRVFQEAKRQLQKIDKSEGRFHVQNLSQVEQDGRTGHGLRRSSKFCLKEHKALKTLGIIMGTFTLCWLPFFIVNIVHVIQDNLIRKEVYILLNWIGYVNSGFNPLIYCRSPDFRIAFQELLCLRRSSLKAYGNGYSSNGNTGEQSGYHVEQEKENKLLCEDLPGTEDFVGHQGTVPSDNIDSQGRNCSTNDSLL
#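 Tango cells expressing recombinant beta2-AR and beta-arrestin were treated with compounds (up to 46 microM titration) in DMEM with 1% FBS for 18 hr at 37 degrees C. Beta-arrestin recruitment drove tTA-dependent luciferase, read by luminescence; curves were fitted and classed.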
# GALK inhibitor: GALK (human) enzyme inhibition; P51570; recombinant GALK, Kinase-Glo ATP luminescence, 1 h; Potency, µM (top dose mostly 57.5 µM), actives largely listed as inhibitors; 44,000 tested, under 10 active; AID 1347072
#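 Compounds were pinned into ATP buffer, then GALK-galactose mix was added (final 5 nM enzyme, 35 uM ATP, 100 uM galactose, pH 8.0). After 1 h at room temperature, Kinase-Glo Plus was added and luminescence read.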
# Numbers stand for hits; i = inactive; ? = inconclusive; nt = no result shown. Rows were chosen to be rich in hits. Some 3.8% of all compounds tested hit in one or more screens of this group. Unless noted, calls follow the shape of the dose curve; as a rule, active = well fitted curve in the direction sought with a large enough effect; inconclusive = small, poorly fitted or top-dose-only effect, or another doubt; inactive = no such curve, though single readings can be large; an effect the other way counts as inactive or inconclusive.
SMILES,GPR32 ag,PTAP-TSG101 blk,NTMT1 inhibitor,SKOV3 invasion,B2AR arrestin ag,GALK inhibitor
CCN(CCCNC(=O)CSc1cc(=O)n(CC)c2ccccc12)c1ccccc1,117,i,?,i,i,i
Cc1ccc(Cl)c2sc(N3CCN(C(=O)C4CC4)CC3)nc12,73.0,i,?,i,i,i
CCOc1ccc(OCc2ccc(C(=O)Nc3cc(OC)c(OC)c(OC)c3)o2)cc1,i,i,i,i,i,i
Cc1ccc(CNC(=O)c2cccc(NC(=O)N3CCSc4ncccc43)c2)cc1,92.2,i,i,i,i,i
Cc1sc2c(c1C)c(=O)n(Cc1ccccc1)c(=O)n2Cc1ccc(F)cc1,i,i,i,i,i,i
CCCCNc1nc(Oc2ccc(=O)n(C)n2)nc(N(C)C)n1,i,i,i,i,i,?
CC(C)Cc1nn2c(=O)cc(COC(=O)c3ccccc3NC(=O)C3CCCCC3)nc2s1,i,i,i,i,i,i
Cc1cn2c(=O)cc(COC(=O)c3cccc(NC(=O)COc4ccccc4C)c3)nc2s1,i,i,i,i,i,i
O=C(Cn1c(=O)oc2cc(S(=O)(=O)NCc3ccccc3)ccc21)NCc1ccc(Cl)cc1,i,i,i,i,i,i
O=C(COc1ccccc1F)NC1CC(=O)N(c2ccc3c(c2)OCCO3)C1 (stereo unspecified),i,i,89.1µM,i,i,i
CCn1c(CN2CCCCC2)nc2cc(NC(=O)c3ccccc3[N+](=O)[O-])ccc21,i,i,i,i,i,i
CC(C)CCC[C@@H](C)[C@H]1CC[C@H]2[C@@H]3CC=C4C[C@@H](OC(=O)NCCN(C)C)CC[C@]4(C)[C@H]3CC[C@]12C,nt,nt,22.4µM,nt,nt,nt
Cc1nc2c(-c3ccccc3)c(C)nn2c(C)c1CCC(=O)NCc1cccc(Cl)c1,61.7,i,i,i,i,i
Cc1cccc(NC(=O)Cn2c(=O)oc3cc(S(=O)(=O)NCc4ccccc4)ccc32)c1,65,i,i,i,i,i
O=C(NCc1ccc(Cl)cc1)c1cc2c(s1)-c1ccccc1SC2,i,i,i,i,i,i
CC(=O)c1ccc(NC(=O)CC2Oc3ccc(C)cc3NC2=O)cc1 (stereo unspecified),65,i,i,i,i,i
CCC(C)S(=O)(=O)c1oc(-c2ccc(F)cc2)nc1S(=O)(=O)c1ccc(F)cc1 (stereo unspecified),i,i,i,3.5µM,i,i
Cc1cc(O)c(C(C)C)cc1Cl,86,nt,i,nt,nt,nt
C=C(CC)C(=O)c1ccc(OCC(=O)O)c(Cl)c1Cl,89.6,nt,i,nt,nt,nt
COc1ccc(Cl)cc1N(C)C(=O)C(=O)Nc1ccc2nc3n(c(=O)c2c1)CCCCC3,80,i,i,i,i,i
O=S(=O)(Nc1nc2n(n1)C(c1ccc(F)cc1)C=C(c1ccccc1)N2)c1ccccc1 (stereo unspecified),96,i,i,i,i,i
Cc1ccc2c(CNCc3cccs3)c(C(=O)O)n(Cc3ccc(F)cc3)c2c1,92,i,i,i,i,i
N=C1S/C(=C\c2ccc(-c3ccc4c(c3)C(=O)NC4=O)o2)C(=O)N1c1ccc(Br)cc1,nt,nt,i,nt,nt,nt
Cc1ccc(NC(=O)CCS(=O)(=O)c2ccc(Br)s2)c(Br)c1,70.9,i,i,i,i,i
Oc1cccc(Nc2cc(-c3ccccc3)ncn2)c1,i,i,39.8µM,i,i,i
Cc1ccc(NS(=O)(=O)c2ccc3nc(-c4ccccc4)[nH]c3c2)c(Br)c1,?,i,i,i,i,i
Cc1ccc(S(=O)(=O)Nc2nc3n(n2)C(c2ccccc2Cl)C=C(c2ccccc2)N3)cc1 (stereo unspecified),?,i,i,i,i,i
COc1cc(C(=O)Nc2cc(C)ccc2OCc2cc(=O)n3cc(C)sc3n2)cc(OC)c1OC,i,i,i,i,i,i
CCC(C)NC(=O)c1cc(Sc2cccc(Cl)c2)nc2ccccc12 (stereo unspecified),i,i,i,i,i,i
